D2 PAM-1 – Beta-Arrestin HTS for Positive Allosteric Modulators of the Human D2 Dopamine Receptor: Potentiators. D(2) dopamine receptor (Homo sapiens), P14416. DiscoveRx D2 beta-arrestin cells, luminescence, 90 min; 100% = 57 uM dopamine signal. potentiation, % (no concentration beside the values). 360,000 tested, 0.23% active; in the data active = potentiation above about 50%
Target sequence (P14416 whole entry, looked up): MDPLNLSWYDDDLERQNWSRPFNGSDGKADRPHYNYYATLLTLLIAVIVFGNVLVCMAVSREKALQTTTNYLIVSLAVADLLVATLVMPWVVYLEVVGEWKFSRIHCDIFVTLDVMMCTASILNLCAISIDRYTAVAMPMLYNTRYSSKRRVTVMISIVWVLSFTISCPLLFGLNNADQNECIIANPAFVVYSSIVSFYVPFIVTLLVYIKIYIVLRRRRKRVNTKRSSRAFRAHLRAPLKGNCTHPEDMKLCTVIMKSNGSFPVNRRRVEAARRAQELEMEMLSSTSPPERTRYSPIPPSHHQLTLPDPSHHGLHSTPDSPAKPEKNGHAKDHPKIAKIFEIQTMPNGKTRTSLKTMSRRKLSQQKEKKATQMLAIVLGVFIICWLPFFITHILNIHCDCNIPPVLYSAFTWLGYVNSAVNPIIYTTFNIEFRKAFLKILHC
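PathHunter D2 cells, attached overnight at 37 deg C, received compound in DMSO plus dopamine at EC20 (50 nM final) for 90 min at 37 deg C. Beta-arrestin recruitment was read as luminescence after 1 h with detection reagent at ambient temperature.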
D2 ag-1 – HTS Assay for Allosteric Agonists of the Human D2 Dopamine Receptor: Primary Screen for Agonists. 340,000 tested, 0.53% active. activation, % at 2 µM. AID 485358, 2010. HEK293 T-REx D2 cells, calcium flux agonist mode. D(2) dopamine receptor (Homo sapiens), P14416;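 active = activation over 3 SD above normal in the single-dose calcium agonist read, cut at about 30% in these data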
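In this primary screen, compounds producing a positive calcium signal within 180 s of addition to tetracycline-induced, force-coupled HEK293 Trex D2 cells are flagged; cells are dye-loaded with a no-wash calcium kit beforehand.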
D2 ag-2 – Beta-Arrestin HTS for Positive Allosteric Modulators of the Human D2 Dopamine Receptor: Agonists. DiscoveRx PathHunter D2 beta-arrestin, luminescence, 90 min; 100% = 57 uM dopamine signal. activation, % (concentration not given with the values). 360,000 tested, 0.084% active. AID 624465, 2012; in the data active = activation above about 40%
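Agonist mode: compounds alone added to overnight-plated D2 PathHunter cells for 90 min at 37 C, with 57 uM final dopamine (EC100) defining full response. Beta-arrestin recruitment detected by chemiluminescent reagent, read after 1 h at ambient temperature.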
D2 PAM-2 – HTS Assay for Positive Allosteric Modulators of the Human D2 Dopamine Receptor: Primary Screen for Potentiators; HEK293 T-REx D2, calcium flux, EC20 dopamine potentiation; 340,000 tested, 0.34% active; potentiation, % at 10 µM; D(2) dopamine receptor (Homo sapiens), P14416;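 active = potentiation over 3 SD above the plate norm, cut at about 30% in these data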
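Tetracycline-induced Hek293 Trex D2 cells, force-coupled to calcium, loaded with no-wash calcium dye. Compound added with 180 s kinetic read for agonism, then EC20 dopamine and a further 180 s read for potentiation.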
D2 antag – HTS Assay for Allosteric Antagonists of the Human D2 Dopamine Receptor: Primary Screen for Antagonists | D(2) dopamine receptor (Homo sapiens), P14416 | HEK293 TREx D2 cells, calcium flux, dopamine EC80 | inhibition, % at 10 µM | 340,000 tested, 2% active | AID 485344, 2010; in the data active = inhibition above about 30%; inactive = below that, where a call was filed
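In this primary screen, negative modulation is detected by tracking calcium flux after an EC80 dopamine challenge in inducible HEK293 T-REx D2 cells preexposed to test compound for 180 s.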
Of the large screens only hits and unclear results are named; the others gave an inactive call. Shown are actives, neighbours in structure and some others; about 2.4% of the full set was active somewhere.

O=C(O)CCCCCCCCc1cn(Cc2ccc(C(=O)c3ccccc3)cc2)nn1	D2 antag 41.6
COc1ccc(NC(=O)CN(C)C(=O)CN2C(=O)c3ccc([N+](=O)[O-])cc3C2=O)cc1	D2 PAM-1 66
Fc1ccc(-c2csc(N3CCOCC3)n2)cc1	none
COc1ccc(C(=O)NNC(=O)c2ccc(C(C)(C)C)cc2)cc1	none (no result: D2 PAM-2)
CSc1cccc(NC(=O)C2CCCN(S(=O)(=O)c3cnc[nH]3)C2)c1 (stereo unspecified)	D2 antag 31
CCn1cc(C(=O)N2CCN(c3ccc(F)cc3)CC2)c(=O)c2cc(S(=O)(=O)N3CCOCC3)ccc21	none (no result: D2 PAM-1, D2 ag-2, D2 antag)
OCC1(Cc2ccccc2)CCN(Cc2ccccn2)CC1	none
COc1ccccc1-c1ccc(/C=C2/C=C(CC(C)C)OC2=O)o1	D2 antag 33
Cc1cccc2nc(Cn3c(=O)n(-c4ccc(Cl)cc4)c(=O)c4c5c(sc43)CCC5)cc(=O)n12	none (no result: D2 PAM-1, D2 ag-1, D2 ag-2, D2 antag)
CCOC(=O)Cn1cnc2c(nnn2-c2cccc(OC)c2)c1=O	none
COc1cc(CNCCN2CCOCC2)ccc1OCc1cccc(Cl)c1	D2 antag 42.3
CN1CCN(CCCN2c3ccccc3Sc3ccc(Cl)cc32)CC1	D2 antag 72 (no result: D2 PAM-1, D2 ag-1, D2 ag-2, D2 PAM-2)
Cc1cc(C)c(S(=O)(=O)N/N=C/c2ccc3c(c2)OCO3)c(C)c1	D2 antag 73.8
COC(=O)c1c(NC(=O)c2cc(=O)c3cc(C)cc(C)c3o2)sc2c1CCC2	none (no result: D2 PAM-1, D2 ag-2, D2 antag)
c1ccc(COc2ccc(OCCCCN3CCCC3)cc2)cc1	none
Cc1onc(-c2ccccc2)c1C(=O)NNC(=O)c1ccccc1O	none
O=C(/C=C/c1ccco1)NCCc1ccccc1	D2 antag 32
Cc1cc(C(=O)NNC(=S)NC(C)c2ccccc2)c2ccccc2n1 (stereo unspecified)	D2 antag 45
O=C(Nc1ccnn1C1CCN(Cc2ccccc2OCCO)CC1)c1cccc(F)c1	D2 antag 40.5
O=C(C1CC1)N1CCN=C1SCc1ccccc1Cl	D2 antag 35.4
COc1ccc2c(c1)c(C(O)CN1CCC(Cc3ccccc3)CC1)c(C)n2C (stereo unspecified)	D2 antag 50.8
CCOC(=O)C1C(C(=O)OCC)C1(c1ccccc1)c1ccccc1 (stereo unspecified)	none
COc1cccc(/C=C2\N=C(C3CCCCC3)OC2=O)c1OC	D2 PAM-2 45
CCOc1ccccc1CNc1ncnc2c1nc1n2CCCC1	none (no result: D2 PAM-1, D2 ag-2, D2 PAM-2, D2 antag)
N#CCSc1ncccc1-c1nc2ccccc2[nH]1	D2 PAM-2 36.7
CCCCNC(=S)N/N=C/c1ccc(C#N)cc1	D2 antag 39.3
Nc1ccccc1SCc1ccccc1	D2 antag 31
Cc1ccc(Cl)cc1N1CCN(C(=O)c2sc3nc4n(c(=O)c3c2C)CCC4)CC1	none (no result: D2 PAM-1, D2 ag-2, D2 PAM-2, D2 antag)
CCC(=O)Nc1ccc(CC)cc1-c1nc2ccccc2n(CC(=O)Nc2cccc(OC)c2)c1=O	none (no result: D2 PAM-1, D2 ag-2, D2 antag)
Cc1cccc(N(CC(=O)NCc2ccco2)C(=O)CCC(=O)Nc2ccccn2)c1C	none
CC(=O)N1c2ccc(S(=O)(=O)NCc3ccc(Cl)cc3)cc2CC1C (stereo unspecified)	none (no result: D2 PAM-1, D2 ag-2, D2 antag)
CCOC(=O)c1c(C)[nH]c(C(=O)OCc2ccccc2)c1C	none
C=CCc1ccc(OCCCCN2CC(C)CC(C)C2)c(OC)c1 (stereo unspecified)	D2 antag 38.5
COc1ccc(-c2nc3cc(C(C)C)ccc3o2)cc1NC(=O)c1ccc(C)c(Cl)c1	none (no result: D2 PAM-1, D2 ag-2, D2 antag)
O=C(NCCCN1CCCCC1)c1ccc2c(c1)NC(=O)c1ccccc1S2	none
COC(=O)C1CCN(S(C)(=O)=O)CC1	D2 PAM-2 42.2
CCOc1cccc(OCCCCN2CCCCC2)c1	none
CCCOc1ccc(-c2nonc2NC(=O)c2oc3ccc(Cl)cc3c2C)cc1OCCC	none (no result: D2 PAM-1, D2 ag-2, D2 antag)

Compound activity as filed in PubChem.
